Tests used:
Type in all cases: functional
[1] = biological target: Solute carrier family 2, facilitated glucose transporter member 1 (Homo sapiens) (UniProt P11166); test: ST_JUDE_LEISH: Cytotoxicity at 2uM final concentration against transgenic Leishmania Mexicana promastigotes LmGLUT1 that are glucose transport deficient and complemented with the human glucose transporter GLUT1. Activity is measured by DNA content using SYBR green in vitro
[2] = biological target: Hexose transporter 1 (Plasmodium falciparum) (UniProt O97467); test: ST_JUDE_LEISH: Cytotoxicity at 2uM final concentration against transgenic Leishmania Mexicana promastigotes LmPfHT that are glucose transport deficient and complemented with the Plasmodium falciparum hexose transporter. Activity is measured by DNA content using SYBR green in vitro
[3] = biological target: Glucose transporter (Leishmania mexicana) (UniProt O61059); test: ST_JUDE_LEISH: Cytotoxicity at 2uM final concentration against transgenic Leishmania Mexicana promastigotes LmGT2 that are glucose transport deficient and complemented with the L. Mexicana glucose transporter 2. Activity is measured by DNA content using SYBR green in vitro

Solute carrier family 2, facilitated glucose transporter member 1 (Homo sapiens), sequence (P11166 whole entry): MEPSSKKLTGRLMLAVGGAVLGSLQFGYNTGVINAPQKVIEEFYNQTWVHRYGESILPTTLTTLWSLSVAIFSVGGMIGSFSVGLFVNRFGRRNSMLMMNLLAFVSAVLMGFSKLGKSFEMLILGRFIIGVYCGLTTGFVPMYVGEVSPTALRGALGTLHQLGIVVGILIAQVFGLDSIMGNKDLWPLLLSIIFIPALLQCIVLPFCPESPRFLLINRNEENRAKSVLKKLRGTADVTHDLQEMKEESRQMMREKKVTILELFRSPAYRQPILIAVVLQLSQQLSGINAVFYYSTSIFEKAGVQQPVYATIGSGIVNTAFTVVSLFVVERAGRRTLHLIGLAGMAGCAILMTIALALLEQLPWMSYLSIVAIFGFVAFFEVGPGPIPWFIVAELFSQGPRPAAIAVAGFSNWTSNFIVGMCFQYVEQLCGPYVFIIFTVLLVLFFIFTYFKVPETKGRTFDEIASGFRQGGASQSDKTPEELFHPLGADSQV

Structure (SMILES)	inhibition [1] [%]	inhibition [2] [%]	inhibition [3] [%]
CCc1ccc(NC(=O)c2ccc(CN3CCCN(CCC(C)C)CC3)cc2)cc1	7.61	4.69	5.85
CC1(C)NC(N)=NC(=N)N1OCCCCOc1ccc(Cl)cc1C1CCCCC1	18	26.4	11.5
CCOC(=O)C1=C(C)NC2=C(C(=O)CC(C)(C)C2)C1c1ccc(Cl)cc1 (stereo not given)	-1.57	0.77	0.29
COc1cc2nc(N(C)CC3COc4ccccc4O3)nc(N)c2cc1OC (stereo not given)	3.64	1.69	-0.97
CCNc1cc(C(=O)N[C@@H](Cc2ccccc2)[C@H](O)CNC2CC3CCC2C3)cc(N2CCCCS2(=O)=O)c1 (stereo not given in full)	1.78	1.76	-3.22
COc1ccc(CNCCCCCCCNCc2ccc(Cl)c(Cl)c2)cc1Cl	5.86	4.67	2.7
O=C(/C=C/c1ccc(Cl)c(Cl)c1)NCCCCCN1CCCN(C(=S)Nc2ccc(Cl)cc2)CC1	1.38	1.56	1.57
N=C(Cc1ccc(Cl)cc1)NCCN1CCCCCC1	5.13	7.11	6.19
CCCc1cc(OC)c(CC2c3cc(O)c(C)cc3CCN2C)cc1OC (stereo not given)	-2.27	-4.03	3.59
Cc1cc(C)c(NC(=O)N[C@H]2CCN(CCCCCNC(=O)/C=C/c3ccc(Cl)c(Cl)c3)C2)c(C)c1	-0.8	-0.95	1.3
CC1CCN(Cc2c(O)ccc3c(O)c(-c4nc5ccccc5s4)c(=N)oc23)CC1	0.12	0.79	-0.56
c1ccc(CNc2nc(NCCN3CCCCC3)nc3ccccc23)cc1	10.2	11.1	4.27
COc1ccc2nccc([C@@H](O)CN3CCC(NCc4ccc5c(c4)NC(=O)C(C)S5)CC3)c2c1 (stereo not given in full)	12.2	1.99	4.38
CNC(=O)NC1=NC(C)(C)N(OCCCOc2cc(Cl)c(Cl)cc2Cl)C(N)=N1	11.5	11.8	11.6
COc1ccc(C(=O)N[C@@H](CC(C)C)C(=O)N[C@H](/C=N/NC(=O)c2ccccc2)CCc2ccccc2)cc1OCCN1CCOCC1	-0.43	3.34	6.8
COc1ccc(-c2nc(NC(=O)CSc3ccccc3)sc2C)cc1	9.07	4.4	6.37
COc1cc2nc(NCCc3ccccc3)nc(NCc3cc(C)no3)c2cc1OC	4.85	4.61	2.42
COc1cc(C=NN=c2cc(C)[nH]c3ccccc23)cc(OC)c1OC	3.56	4.95	1.6

Structure (SMILES)	inhibition [1] [%]	inhibition [2] [%]	inhibition [3] [%]
O=C(N[C@@H](CC1CCCCC1)C(=O)NCCN1CCCC1)c1ccc(O)c(-c2cccc(C(F)(F)F)c2)c1	-0.44	-0.43	0.16
COc1ccc(NS(=O)(=O)c2ccc(Oc3nc(C)nc4sc5c(c34)CCCC5)cc2)cc1	3.13	3.7	2.29
Cc1noc(C)c1-c1ccc2c(Nc3ccccc3C(C)(C)C)c(C(=O)NCc3ccccc3)cnc2c1	6.6	7.11	3.62
COc1ccc(NS(=O)(=O)c2cccc(C(=O)Nc3ccc(C(F)(F)F)cc3)c2)cc1N1CCN(CC(C)C)CC1	7.82	4.29	6.21
Cc1cc(C(=O)Nc2ccc(-c3ccccc3)cc2)no1	2.6	0.53	0.52
O=C(NCCCN1CCN(c2cccc(Cl)c2)CC1)c1ccc(-c2nc3cc(Cl)c(Cl)cc3[nH]2)c(F)c1	3.57	1.4	1.68
CCn1c(-c2cc(C)on2)nc2cnc(Oc3ccc(C(=O)N4CC(=O)N(C)C4C(C)(C)C)cc3)cc21 (stereo not given)	-1.85	1.92	5.58
c1ccc2c(NCCCCCCCNc3ccnc4ccccc34)ccnc2c1	13.5	13.3	12.9
O=C1c2cc(I)ccc2SC1c1ccccc1 (stereo not given)	1.22	0.48	0.13
COc1ccc(-n2ccnc2SCC(=O)Nc2cc(Cl)ccc2OC)c(OC)c1	2.64	-0.3	4.9
COc1ccc(NC(=O)[C@H](Cc2ccccc2)Nc2nc(NCCN3CCCC3)ncc2C)cc1	1.71	2.57	3.02
CCCc1cc(Cc2cnc(N)nc2N)cc(CCC)c1OCCCCCC(=O)OCC	4.7	2.93	2.52
CN(Cc1cccc(F)c1)C1CCN(c2cc(NC(=O)c3ccc(F)cc3)ccn2)C1 (stereo not given)	2.33	-0.57	1.63
O=C(/C=C/c1ccc(Cl)c(Cl)c1)NCCCCCN1CCC(NC(=O)Nc2ccc(F)c(Cl)c2)CC1	3.93	4.82	6.8
CCCCc1ccc(S(=O)(=O)Nc2ccc3c(c2)CCN(Cc2c[nH]c4cnccc24)CC3)cc1	-1.78	-0.79	5.76
COc1ccc(N2C(=O)C3C(C2=O)C2(C)c4ccccc4C3(C)c3ccccc32)c([N+](=O)[O-])c1 (stereo not given)	9.9	8.14	9.94
C=C(C)CSc1nc2c(c(=O)n1Cc1ccco1)C1(CCCCC1)Cc1ccccc1-2	3.67	3.16	4.72

Reference: ChEMBL document CHEMBL3433997, “St. Jude Leishmania screening dataset” (2016)
